According to PubChem BioAssay (EPA / NIEHS):
Inconclusive results are not listed. Active and inactive are the calls of the source. How the source made its calls: active means hit-call score of the fitted dose curve at least 0.9, where 1 is the maximum; inconclusive means response in the unintended direction; inactive means score below 0.9.

Read-out: xenobiotic metabolism (CYP1A1), CYP1A1 (gene 1543)
Test: CLD_CYP1A1_24hr: CellzDirect (CLD) Gene Expression Assay for xenobiotic metabolism (CYP1A1) at 24 hours (AID 2283673)
Protocol: CLD_24hr is a cell-based, multiplexed-readout assay that uses hepatocyte, a human liver primary cell, with measurements taken at 24 hours after chemical dosing in a 96-well plate.CLD_CYP1A1_24hr is one of 16 assay component(s) measured or calculated from the CLD_24hr assay. It is designed to make measurements of mRNA induction, a form of inducible reporter, as detected with chemiluminescence signals by Quantitative Nuclease Protection Assay (qNPA) technology.Data from the assay component CLD_CYP1A1_24hr was analyzed at the endpoint, CLD_CYP1A1_24hr, in the positive analysis fitting direction relative to DMSO as the negative control and baseline of activity. Using a type of inducible reporter, gain-of-signal activity can be used to understand changes in the reporter gene as they relate to the gene CYP1A1. Furthermore, this assay endpoint can be referred to as a primary readout. To generalize the intended target to other relatable targets, this assay endpoint is annotated to the cyp intended target family, where subfamily is xenobiotic metabolism.
Human hepatocyte cultures were treated daily for two consecutive days with fresh dosing solutions containing appropriate concentrations of the 320 ToxCast chemicals (chemical identities were blinded to CellzDirect and other ToxCast collaborators), vehicle control (0.2% DMSO), and positive control inducers as summarized in Table 1. Due to the large number of treatment groups and chemicals examined, the ToxCast chemicals were divided into two groups (spanning two independent cultures of hepatocytes from separate donor preparations (Hu778: ToxCast plates 1 and 2; Hu776: ToxCast plates 3 and 4). Each preparation of human hepatocyte cultures was treated with respective vehicle control, medium only control, set of six positive controls/reference chemicals for the five hepatic receptor pathways, and a subset of eight of the ToxCast chemicals (indoxacarb, pyrithiobac-sodium, norflurazon, cyhalofop-butyl, methomyl, thiram, acetochlor, and propiconazole). These replicate data, coupled with internal replicates designed within the blinded ToxCast chemical library, provided additional data to evaluate interindividual differences between hepatocyte preparations and their potential impact on chemical profiles.Cell morphology and integrity were evaluated using phase-contrast microscopy as an indicator of hepatocyte cell health (Tyson & Green, 1987). Cultures for each treatment group (i.e., media, vehicle [0.2% DMSO], positive control inducers [multiple concentrations], and the ToxCast chemicals [multiple concentrations]) were observed and cell morphology was assessed relative to vehicle control cultures at each harvest time point (0, 6, 24, or 48 h). […] Images were evaluated at the conclusion of the study to assess changes in cell integrity and account for the effects of chemical exposure on uncharacteristic changes in concentration-dependent gene expression profiles. The results from these determinations of apparent cytotoxicity were annotated (yes/no) alongside the corresponding qNPA data for reference.At the conclusion of each treatment period, hepatocyte cultures (96-well) were washed with 1 volume of HBSS, lysed by addition of 25 ul ArrayPlate lysis buffer (HTG, Tucson, AZ), and 70 ul/well of Denaturation Oil, denatured by incubation at 95C for 10 min, and frozen at approximately -70C until analysis by nuclease protection assay (qNPA) (Roberts et al., 2007). For qNPA analysis, cell lysates were thawed at 50C for approximately 30 min, qNPA probes were added, and samples were incubated at 95C for 10 min to begin the detection process by denaturing the target RNA, dissociating the duplexes and secondary structure hybridization. At the conclusion of the hybridization period, S1 nuclease reagent was added to each sample to digest all nonprotected nucleotides at 50C for 60-90 min. […]

| Compound | outcome | AC50 |
| --- | --- | --- |
| N#CN=C1SCCN1Cc1ccc(Cl)nc1 | inactive |  |
| CCCCC(O)(Cn1cncn1)c1ccc(Cl)cc1Cl (stereo not given) |  | 4.35 µM (active) |
| Cc1nc(N(C)C)nc(OC(=O)N(C)C)c1C |  | 2.75 µM (active) |
| Cc1c(COC(=O)[C@@H]2[C@H](/C=C(\Cl)C(F)(F)F)C2(C)C)cccc1-c1ccccc1 |  | 31.6 µM (active) |
| CCN(CC)C(=O)C(C)Oc1cccc2ccccc12 (stereo not given) | inactive |  |
| O=C1C2CC=CCC2C(=O)N1SC(Cl)(Cl)Cl (stereo not given) | inactive |  |
| CNC(=O)Oc1cccc2ccccc12 |  | 8.24 µM (active) |
| CCOc1nc(C(Cl)(Cl)Cl)ns1 | inactive |  |
| CCN(CC)c1nc(C)cc(OP(=S)(OC)OC)n1 |  | 5.14 µM (active) |
| Cn1c(-c2ccccc2)cc(-c2ccccc2)[n+]1C |  | 0.158 µM (active) |
| CCCN(CC)CC1COC2(CCC(C(C)(C)C)CC2)O1 (stereo not given) |  | 0.376 µM (active) |
| CS(=O)(=O)c1ccc(C(=O)C2C(=O)CCCC2=O)c([N+](=O)[O-])c1 | inactive |  |
| COC(=O)N(C(=O)N1CO[C@@]2(C(=O)OC)Cc3cc(Cl)ccc3C2=N1)c1ccc(OC(F)(F)F)cc1 |  | 1.86 µM (active) |
| COCC(C)N(C(=O)CCl)c1c(C)csc1C (stereo not given) | inactive |  |
| CC1(C)CCC(=Cc2ccc(Cl)cc2)C1(O)Cn1cncn1 (stereo not given) |  | 4.02 µM (active) |
| Cc1cc(C)nc(Nc2ccccc2)n1 |  | 7.59 µM (active) |
| N#Cc1c[nH]cc1-c1cccc2c1OC(F)(F)O2 |  | 3.64 µM (active) |
| CNC(=O)N(C)c1nnc(C(C)(C)C)s1 | inactive |  |
| CCOc1nc(F)cc2nc(S(=O)(=O)Nc3c(Cl)cccc3Cl)nn12 |  | 20 µM (active) |
| CCCCC(C#N)(Cn1cncn1)c1ccc(Cl)cc1 (stereo not given) |  | 35.3 µM (active) |

| Compound | outcome | AC50 |
| --- | --- | --- |
| COCC(=O)N(c1c(C)cccc1C)C(C)C(=O)OC (stereo not given) | inactive |  |
| COP(=S)(OC)Oc1ccc([N+](=O)[O-])c(C)c1 |  | 3.97 µM (active) |
| O=C(Nc1ccccc1-c1ccc(Cl)cc1)c1cccnc1Cl |  | 5.36 µM (active) |
| OC(c1ccc(Cl)cc1)(c1ccc(Cl)cc1)C(Cl)(Cl)Cl |  | 20 µM (active) |
| CCOc1cc(C(C)(C)C)ccc1C1COC(c2c(F)cccc2F)=N1 (stereo not given) |  | 20 µM (active) |
| CCOC(=O)C(C)OC(=O)c1cc(Oc2ccc(C(F)(F)F)cc2Cl)ccc1[N+](=O)[O-] (stereo not given) |  | 20 µM (active) |
| COC(=O)c1c(C(F)F)nc(C(F)(F)F)c(C2=NCCS2)c1CC(C)C |  | 36.1 µM (active) |
| CC1(C)CON(Cc2ccccc2Cl)C1=O | inactive |  |
| CC1(C)C(C=C(Cl)Cl)C1C(=O)OC(C#N)c1cccc(Oc2ccccc2)c1 (stereo not given) |  | 8.15 µM (active) |
| COP(=S)(OC)SCn1nnc2ccccc2c1=O |  | 3.65 µM (active) |
| COC(=O)NC(=S)Nc1ccccc1NC(=S)NC(=O)OC |  | 15.1 µM (active) |
| COc1cc(OC)nc(NC(=O)NS(=O)(=O)c2ncccc2OCC(F)(F)F)n1 | inactive |  |
| Nc1c(Cl)c(F)nc(OCC(=O)O)c1Cl | inactive |  |
| CSC(=O)c1c(C(F)F)nc(C(F)(F)F)c(C(=O)SC)c1CC(C)C |  | 4.78 µM (active) |
| COc1ccc(-c2ccccc2)cc1NNC(=O)OC(C)C |  | 14.1 µM (active) |
| CC(C)N1C(=O)c2ccccc2NS1(=O)=O | inactive |  |
| CCNP(=S)(OC)O/C(C)=C/C(=O)OC(C)C (stereo not given) |  | 3.93 µM (active) |
| CC(C)(C)C(=O)C(Oc1ccc(Cl)cc1)n1cncn1 (stereo not given) |  | 9.03 µM (active) |
| CC(C)Nc1nc(Cl)nc(NC(C)C)n1 |  | 11.4 µM (active) |
| COc1cc(Cl)c(OC)cc1Cl | inactive |  |
